Here are results for 40 molecules from the supplement of paper PMC13380429.

The assay deals with Vero E6 infected with SARS-CoV-2. Description: morphology score (similarity to uninfected cells); higher = more like uninfected cells. To be noted: 24 h.
The molecule `COc1cccc(NC(=O)/C=C/c2ccc(Cl)cc2)c1` (10 µM) came in with a morphology score of -0.0484.

For the molecule `COc1cccc2c1C(=O)c1c(O)c3c(c(O)c1C2=O)C[C@@](O)(C(=O)CO)C[C@@H]3O[C@H]1C[C@H](N)[C@H](O[C@@H]2CCCCO2)[C@H](C)O1` [pirarubicin] (10 µM), the morphology score was -0.0488.

`O=C(N[C@H](Cc1ccccc1)C(=O)O)c1sc2cc(F)ccc2c1Cl` (10 µM): the morphology score turned out to be 0.16.

`CCC(=O)Nc1cccc(Oc2nc(Nc3ccc(N4CCN(C)CC4)cc3OC)ncc2Cl)c1` (10 µM) showed a morphology score of 0.0191.

The molecule `CC1C=CC=CCCC=CC=CC=CC=CC(OC2OC(C)C(O)C(N)C2O)CC2OC(O)(CC(O)C(O)CCC(O)CC(O)CC(O)CC(=O)OC(C)C(C)C1O)CC(O)C2C(=O)O` (stereo not given) [nystatin] (10 µM) registered a morphology score of -0.0648.

Consider `CCCc1nc2c(C)cc(-c3nc4ccccc4n3C)cc2n1Cc1ccc(-c2ccccc2C(=O)O)cc1` [telmisartan] (10 µM), for which the morphology score came out at 0.215.

For the molecule `N=C(N)N/N=C/c1c(Cl)cccc1Cl` [guanaben-acetate] (10 µM), the morphology score was -0.127.

On to `Nc1ncnc2c1ncn2[C@H]1CC[C@@H](CO)O1` [dideoxyadenosine] (10 µM), for which the morphology score came to 0.103.

`N[C@@H]1CCN(c2cccnc2)C1` (10 µM) showed a morphology score of 0.0226.

The molecule `CCCc1c(OCCCCc2nnn[nH]2)ccc(C(C)=O)c1O` [tomelukast] (10 µM) gave a morphology score of -0.0661.

In the case of `N[C@H](Cc1ccccc1)C(=O)O` [D-phenylalanine] (10 µM), the morphology score stood at 0.0544.

Consider `NC(=O)CN1CC(O)CC1=O` (stereo not given) [oxiracetam] (10 µM), for which the morphology score is -0.00498.

In turn, `O=C([O-])CN1CCN(CC(=O)[O-])CCN([C@H](CO)[C@H](O)CO)CCN(CC(=O)[O-])CC1.[Gd+3]` (racemic) [gadobutrol] (10 µM) came in with a morphology score of -0.0306.

As for `c1ccc([C@H]2CNCc3ccccc32)cc1` [4-phenyl-1,2,3,4-tetrahydroisoquinoline] (10 µM), the morphology score was -0.263.

Molecule `CN1CCC(=C2c3ccccc3CCn3c(C=O)cnc32)CC1` [alcaftadine] (10 µM) had a morphology score of 0.0541.

For `CC(C)(Oc1ccc(C(=O)c2ccc(Cl)cc2)cc1)C(=O)O` [fenofibric-acid] (10 µM), the morphology score amounted to 0.137.

The molecule `CC[C@H](C)C[C@H](C)CCCCCCCCC(=O)N[C@H]1C[C@@H](O)[C@@H](NCCN)NC(=O)[C@@H]2[C@@H](O)CCN2C(=O)[C@H]([C@H](O)CCN)NC(=O)[C@H]([C@H](O)[C@@H](O)c2ccc(O)cc2)NC(=O)[C@@H]2C[C@@H](O)CN2C(=O)[C@H]([C@@H](C)O)NC1=O` [caspofungin] (10 µM) gave a morphology score of -0.0128.

`CC(C)C(=O)Nc1ccc([N+](=O)[O-])c(C(F)(F)F)c1` [flutamide] (10 µM): the morphology score was -0.24.

Take `COc1cccc(-c2ccc(NC(=O)C3=C(C(=O)O)CCC3)c(F)c2)c1` (10 µM): the morphology score turned out to be 0.159.

For the molecule `OCc1ccccc1O[C@@H]1O[C@H](CO)[C@@H](O)[C@H](O)[C@H]1O` [salicin] (10 µM), the morphology score was 0.153.

The molecule `c1ccc2c(-c3cnn4cc(-c5ccc(N6CCNCC6)cc5)cnc34)ccnc2c1` (10 µM) displayed a morphology score of -0.0877.

Consider `CCC(=O)NC[C@H](Cc1ccc(OCCc2nc(-c3ccccc3)oc2C)cc1)N/C(C)=C\C(=O)c1ccc(C(F)(F)F)cc1` (10 µM), for which the morphology score is -0.0333.

Molecule `CN1C(CSCC(F)(F)F)Nc2cc(Cl)c(S(N)(=O)=O)cc2S1(=O)=O` (stereo not given) [polythiazide] (10 µM) came in with a morphology score of 0.2.

With `C[C@H](Nc1cc(-c2cnn(C)c2)cc(Nc2cnccn2)n1)c1ccc(F)cc1` (0.833333 µM), the morphology score is -0.112.

Turning to `N=C(C[C@@H](O)COc1ccccc1-c1ccccc1)N1CCCCC1` (10 µM), the morphology score is 0.0845.

As for `CCCCNNC(=O)c1ccc(Br)cc1` (0.833333 µM), the morphology score was -0.294.

For the molecule `Cc1csc(NC(=O)CSc2ccc(-c3ccccc3)nn2)n1` (10 µM), the morphology score is 0.49.

On to `C=CC[N@@+]12CC[C@@]34c5ccccc5N5/C=C6/[C@H]7C[C@H]8[C@@]9(CC[N@@+]8(CC=C)C/C7=C/CO)c7ccccc7N(/C=C(/[C@@H](C[C@@H]31)/C(=C\CO)C2)[C@H]54)[C@@H]69` [alcuronium] (10 µM), for which the morphology score is -0.108.

Consider `C[C@@]1(F)[C@H](O)[C@@H](CO)O[C@H]1n1ccc(N)nc1=O` (10 µM), for which the morphology score worked out at 0.0439.

`CNC(=S)C1(c2ccccn2)CCCS1` (stereo not given) [picartamide] (10 µM) came in with a morphology score of -0.0189.

Molecule `O=C1CS[C@@H](c2ccccc2Cl)c2cc(Cl)ccc2N1` (racemic) (10 µM) gave a morphology score of 0.245.

Molecule `COc1ccc(S(=O)(=O)N2CCCN(S(=O)(=O)c3ccc(OC)c(OC)c3)CC2)cc1OC` (10 µM) registered a morphology score of 0.209.

Molecule `Cc1cccc(C(C)c2c[nH]cn2)c1C` (stereo not given) [medetomidine] (10 µM) showed a morphology score of -0.0614.

Turning to `COc1ccc(Cn2ccc3ccc(C(=O)NO)cc32)cc1` (0.833333 µM), the morphology score came to 0.108.

`CN[C@@H](C)C(=O)N[C@H](C(=O)N1CCC[C@H]1C(=O)N[C@H]1c2ccccc2C[C@H]1OCC#CC#CCO[C@@H]1Cc2ccccc2[C@@H]1NC(=O)[C@@H]1CCCN1C(=O)[C@@H](NC(=O)[C@H](C)NC)C1CCCCC1)C1CCCCC1` (10 µM) registered a morphology score of -0.161.

In turn, `CC1=NN(c2ccccc2)C(=O)C1` [edaravone] (10 µM) gave a morphology score of 0.127.

`CCN1CCN(C(=O)Cc2ccc(Nc3ncc(F)c(Nc4ccc(C(=O)Nc5ccccc5Cl)cc4)n3)cc2)CC1` [aurora-a-inhibitor-i] (10 µM) yielded a morphology score of -0.072.

Molecule `CCCCOc1ccc(-c2cncc(C(=O)NCc3cccnc3N3CCOCC3)c2)cc1Cl` (10 µM) came in with a morphology score of -0.147.

Molecule `CC(CNC1CCCCC1)OC(=O)c1ccccc1` (stereo not given) [hexylcaine] (10 µM) displayed a morphology score of -0.0327.

Consider `Cn1c(=O)c2[nH]c(Br)nc2n(C)c1=O` [pamabrom] (10 µM), for which the morphology score stood at 0.0536.
